Data taken from PubChem BioAssay AID504329 (Southern Research Specialized Biocontainment Screening …, 2011).
About 1,000 (0.29%) of roughly 340,000 compounds were called active. The list is a sample of the results. Results with a measured potency or affinity are listed apart. A number with no mark means an inactive call. Cut-off read from the data, not from the text of the source: inconclusive = inhibition above about 27% without an active follow-up result; inactive = below that.

Test: NS1A inhibition, H1N1 influenza, cell based functional assay (AID 504329)
Details: percent inhibition, at 12.5 µM, active compounds read high

Compound	inhibition [%]
COc1ccc(/C=N/NC(=O)C2c3ccccc3-c3ccccc32)cc1	1.63
O=C(NNC(=O)C1CC=CCC1)c1ccccc1Cl (stereo not given)	-13.4
Cc1ccccc1SCC(=O)NNC(=O)c1ccccc1O	-9.27
O=C(NNC(=O)c1ccccc1Cl)c1ccccc1Cl	-1.97
COc1ccc(/C=C2/C(=O)NC(=S)N(C3CC3)C2=O)cc1CN1C(=O)c2ccccc2C1=O	-5.91
Cc1ccc(/C=C2\C(=O)NC(=S)N(c3ccccc3F)C2=O)s1	-6.98
O=C1/C(=C/c2cccs2)NC(=S)N1C1CC1	25.9
CCOC(=O)C1CCN(/C=C2\C(=O)NC(=S)N(CC)C2=O)CC1	1.72
CCNC(=S)NNC(=O)c1ccncc1	-6.57
Cc1cccc(NC(=O)COc2ccc(/C=N\n3cnnc3)cc2)c1	-2.09
CS(=O)(=O)N1CCN(C(=O)Cc2ccc(Br)cc2)CC1	-21.4
O=C(O)/C=C/c1cn(-c2ccccc2)nc1-c1ccccc1	-7.13
CCOc1ccc(C(C(=O)NC2CCCCC2)N(C(=O)c2ccccn2)c2cccnc2)cc1 (stereo not given)	-3.97
CCCCCCCCNc1nc(Cl)nc(NCc2ccco2)n1	-0.33
O=C(O)c1ccccc1NS(=O)(=O)c1cccc2nsnc12	-1.24
O=C(NNC(=S)NC1CCCCC1)c1ccccc1O	5.32
O=C(N/N=C/c1c(O)n(C2CCCCC2)c(=S)[nH]c1=O)c1ccccc1O	-5.43
Cn1nccc1C(=O)Nc1sc2c(c1C(N)=O)CCCC2	-3.24
O=C(Oc1c(CN2CCOCC2)cc(Cl)c2cccnc12)c1ccc(F)cc1	5.6
Oc1ccc(CNc2ccc(F)cc2)c2cccnc12	28.1
Oc1c(I)cc(Cl)c2cccnc12	-16.7
Oc1ccc(CNc2ccccc2F)c2cccnc12	12.8
Oc1ccc(CNc2ccccc2)c2cccnc12	10.6
CN1CCN(Cc2cc(Cl)c3cccnc3c2OC(=O)c2cccs2)CC1	-0.27

Compound	inhibition [%]
O=c1oc2ccccc2c(O)c1Cc1cc(Cl)c2cccnc2c1O	-5.95
Oc1cc2c(cc1CN1CCc3ccccc3C1)OCO2	13.1
CC(=O)OCC(=O)c1ccc2ccn(C(C)=O)c2c1	2.53
c1ccc(CN(Cc2cccs2)C(c2cccs2)c2nnnn2C2CCCC2)cc1 (stereo not given)	4.12
CSc1cc(-c2ccc(Cl)cc2)c(C(=O)N2CCCC2)s1	-3.23
O=S(=O)(c1cc(F)ccc1F)N1CCN(C2CCCCC2)CC1	0.25
Cn1c(=Nc2ccccc2)sc2ccccc21	9.39
COc1ccc(N=c2sc3ccccc3n2C)cc1	1.52
O=C(COC(=O)/C=C/c1cccc(Cl)c1)NC1CCCC1	-4.83
CC(C)(C)c1ccc(-c2n[nH]c(=S)n2CC2CCCO2)cc1 (stereo not given)	3.44
Cc1ccc(C2=NOC(=O)/C2=C\C=C\c2ccccc2)cc1	-3.38
O=C/C=C/c1ccccc1	2.7
CC1=C(C)N(C)[C@H](c2ccccc2Br)[C@H](O)C1=O	-9.31
O=C(CSc1nnc(-c2cccnc2)n1Cc1ccccc1)N1CCOCC1	0.45
Cc1ccc(Nc2nc(-c3c(C)nc4ncccn34)cs2)cc1	-0.31
Cc1nc2ncccn2c1-c1csc(Nc2ccc(O)cc2)n1	5.22
S=C(NCc1ccco1)Nc1ccc(Cl)cc1Cl	0.07
N=c1n(CCN2CCOCC2)c2ccccc2n1CC(=O)c1cccc([N+](=O)[O-])c1	0.36
Cc1nc2ccccc2c(=O)n1CCCN1CCOCC1	-0.85
O=c1[nH]c(-c2ccccn2)nc2sc(-c3ccccc3)cc12	1.57
CCc1cc2c(=O)[nH]c(-c3ccncc3)nc2s1	-1.62
COC(=O)c1cc(NS(=O)(=O)c2ccc(NC(C)=O)cc2)ccc1Cl	10.8
COc1cc(OC)c(OC)cc1/C=N/NC(=S)NCCN1CCOCC1	-3.02
Oc1cccc(/C=N/NC(=S)NCCN2CCOCC2)c1O	-11.6

Compound	inhibition [%]
CCCCNC(=S)N/N=C/c1cccc(OCC)c1O	-0.5
O=C(NCCCN1CCOCC1)C(=O)N/N=C/c1cccc2ccccc12	-23.6
O=C(NCCCN1CCOCC1)C(=O)N/N=C/c1ccccc1Cl	-2.62
COc1cc(/C=N/NC(=S)NCCN2CCOCC2)ccc1O	-6.09
S=C(NCCN1CCOCC1)N/N=C/c1ccccc1	4.1
COc1cc(/C=N/NC(=S)NCCN2CCOCC2)cc(OC)c1OC	-0.84
N#C/C(=C\Nc1ccc(Cl)cc1)S(=O)(=O)c1ccccn1	-7.92
Cc1ccc2nc(SCC(=O)Nc3cccc([N+](=O)[O-])c3)[nH]c2c1	4.1
CCOC(=O)C1=C(C)C(c2ccccc2O)NC(=O)N1 (stereo not given)	-4.1
CCCOc1ccc(-c2nc(OCC)c3ccccc3n2)cc1	-12.4
COc1cc2c(cc1OC)C(c1ccsc1)CC(=O)N2 (stereo not given)	2.33
O=C(O)c1ccccc1Nc1ccccc1C(=O)O	5.1
O=C(O)c1ccccc1Nc1ccnc(Cl)n1	4.77
CCOC(=O)N1CCC(=C(C#N)C(=O)Nc2cc(OC)ccc2OC)CC1	7.42
COc1ccccc1NC(=O)CSc1n[nH]c(-c2cccnc2)n1	2.96
Cc1nc(SCC(=O)Nc2cccc(Cl)c2)n[nH]1	-19.4
COc1ccccc1-c1nc(SCC(=O)Nc2ccccc2F)n[nH]1	-2.78
O=C(CSc1n[nH]c(-c2ccncc2)n1)Nc1ccccc1	-1.24
COc1ccccc1NC(=O)CSc1n[nH]c(-c2ccco2)n1	-13
O=C(CSc1n[nH]c(-c2ccco2)n1)Nc1ccccc1F	2.4
O=C(CSc1n[nH]c(-c2cccnc2)n1)Nc1cccc(Cl)c1	0.29
O=C(CSc1n[nH]c(-c2cccnc2)n1)Nc1ccccc1	-8.39
